Pol iota inh: inhibitors of human DNA polymerase iota; Q9UNA4; Pol iota fluorescent replication assay, 10 min; Potency, µM (titrated, usually from 115 µM), inactives show top-dose activity, negative = inhibition, most hits filed as inhibitors; hit rate 1% among 390,000; note: potency is the fitted concentration of half-maximal effect
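Fluorescent replication assay read twice, at 0 min and 10 min after adding 50 nM (final) substrate. Enzyme (10 nM) and compounds were first incubated 15 min at room temperature; enzyme-free buffer wells were negative controls.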
FEN1 inhibitor: inhibitors of human flap endonuclease 1; P39748; Recombinant FEN1 flap cleavage, fluorescence, 15 min; Potency, µM (doses to about 114 µM), for the others: top-dose activity change, negative = inhibition, hits mostly inhibitors; hit rate 0.35% among 390,000; AID 588795; note: potency is the fitted concentration of half-maximal effect; % is set by controls: 0 for no effect and ±100 for the full control effect; nearly all actives have a fitted effect of over 65% in size
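FEN1 at 10 nM preincubated with compounds 15 min at room temperature, then flap DNA substrate added at 50 nM final. Signal read at 0 and 15 min; concentration-response fitted with four-parameter Hill equation.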
WRN inhibitor: inhibitors of human WRN helicase | hit rate 0.46% among 360,000 | Potency, µM (titrated, usually from 114 µM), for the others: top-dose activity change, negative = inhibition, most hits filed as inhibitors | AID 651768 | WRN helicase unwinding, fluorescent forked duplex, kinetic; note: potency is the fitted concentration of half-maximal effect; % is set by controls: 0 for no effect and ±100 for the full control effect; nearly all actives have a fitted effect of over 55% in size
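Screening of the MLSMR collection measured strand separation of a quenched forked DNA duplex (100 nM) by 20 nM WRN with 2 mM ATP, all final. Compounds were preincubated with enzyme 15 min at room temperature.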
Pol eta inh-1: DNA polymerase eta (human) inhibition. Q9Y253. hit rate 1.2% among 390,000. recombinant Pol eta, fluorescent DNA replication assay. Potency, µM (doses to about 114 µM), for inactives: top-dose activity change, negative = inhibition, usual class: inhibitors. AID 588591; note: potency is the fitted concentration of half-maximal effect; % is set by controls: 0 for no effect and ±100 for the full control effect
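Pol eta at 10 nM preincubated with compounds 15 min at room temperature; reaction started with fluorescent substrate (50 nM final) and read kinetically at 0 and 10 min.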
Pol beta inh: blocks human DNA polymerase beta activity; P06746; Pol beta primer extension/strand displacement, fluorescence kinetic; Potency, µM (highest dose often 114 µM), for inactives: at the highest dose activity change, negative = inhibition, usual class: inhibitors; hit rate 1.3% among 340,000; AID 485314; note: potency is the fitted concentration of half-maximal effect; % is set by controls: 0 for no effect and ±100 for the full control effect
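Pol beta (10 nM) and compounds were preincubated 15 min at room temperature, then 50 nM substrate (final) started primer extension/strand displacement. Reads were taken at 0 and 10 min; concentration-response data were fitted to a four-parameter Hill equation.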
Pol kappa inh-1: inhibitors of human DNA polymerase kappa | hit rate 0.53% among 400,000 | Potency, µM (top dose mostly 107 µM), for inactives: top-dose activity, negative = inhibition, usual class: inhibitors | purified Pol kappa, fluorescent DNA synthesis assay, 10 min; note: potency is the fitted concentration of half-maximal effect; % is set by controls: 0 for no effect and ±100 for the full control effect
Target sequence (Q9UBT6 whole entry, looked up): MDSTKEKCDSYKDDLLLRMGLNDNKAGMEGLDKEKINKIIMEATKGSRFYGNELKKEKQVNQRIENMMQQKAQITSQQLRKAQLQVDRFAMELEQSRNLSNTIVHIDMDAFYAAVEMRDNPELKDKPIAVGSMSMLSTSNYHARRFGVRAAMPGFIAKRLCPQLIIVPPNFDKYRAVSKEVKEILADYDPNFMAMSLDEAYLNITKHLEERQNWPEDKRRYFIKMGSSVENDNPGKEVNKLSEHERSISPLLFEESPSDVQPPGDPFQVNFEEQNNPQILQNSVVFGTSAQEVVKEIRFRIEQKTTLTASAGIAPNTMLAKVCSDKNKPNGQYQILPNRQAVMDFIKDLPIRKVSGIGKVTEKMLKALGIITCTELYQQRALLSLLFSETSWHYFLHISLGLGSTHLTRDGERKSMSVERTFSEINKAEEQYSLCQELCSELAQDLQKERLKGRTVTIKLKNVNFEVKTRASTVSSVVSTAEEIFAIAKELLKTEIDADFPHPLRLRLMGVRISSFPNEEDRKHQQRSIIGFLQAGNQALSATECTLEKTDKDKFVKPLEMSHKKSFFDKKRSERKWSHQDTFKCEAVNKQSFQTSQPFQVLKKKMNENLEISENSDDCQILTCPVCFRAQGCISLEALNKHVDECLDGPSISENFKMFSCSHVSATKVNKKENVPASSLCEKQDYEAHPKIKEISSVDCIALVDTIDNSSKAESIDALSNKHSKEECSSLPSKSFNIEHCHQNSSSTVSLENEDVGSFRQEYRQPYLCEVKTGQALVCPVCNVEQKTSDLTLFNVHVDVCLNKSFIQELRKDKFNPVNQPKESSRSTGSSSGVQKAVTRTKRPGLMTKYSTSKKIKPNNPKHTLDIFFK
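Readout: fluorescence, taken kinetically at 0 and 10 min. Conditions: 10 nM Pol kappa, 15 min RT compound preincubation, 50 nM substrate final. Controls: enzyme-free buffer wells.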
GALK confirm: galactokinase (human) inhibition, confirmation. hit rate 70% among 150. purified GALK, Kinase-Glo ATP depletion luminescence. Potency, µM (series often up to 115 µM), without a hit: top-dose activity, negative = inhibition, hits mostly inhibitors. shares compounds with Pol eta inh-1. AID 2015
Redox cycling: counter-screen for GALK inhibitors: redox cycling H2O2 generation. shares compounds with Pol eta inh-1. Phenol red-HRP H2O2 redox cycling, absorbance 600 nm. Potency, µM (top dose mostly 115 µM), for the others: top-dose activity change, negative = H2O2 signal, hits mostly inhibitors. hit rate 40% among 150. AID 2035
HEK293 viability: HEK-293 cytotoxicity, GALK inhibitor secondary | HEK-293 viability, ATP luminescence (CellTiter-Glo), 24/48 h | hit rate 10% among 170 | Potency, µM (series often up to 46.1 µM), without a hit: top-dose activity change, negative = cytotoxicity, most hits filed as inhibitors | AID 2547 | shares compounds with Pol eta inh-1; note: potency is the fitted concentration of half-maximal effect; % is set by controls: 0 for no effect and ±100 for the full control effect
Pol kappa inh-2: confirmation of human DNA polymerase kappa inhibitors. Potency, µM, usual class: inhibitors. shares compounds with Pol eta inh-1. purified Pol-kappa, fluorescent strand-displacement substrate. hit rate 76% among 920; note: potency is the fitted concentration of half-maximal effect
Pol eta inh-2: Pol eta (human) inhibition, cherry-pick confirmation. hit rate 64% among 2,600. shares compounds with Pol eta inh-1. Pol eta primer extension, TAMRA/BHQ fluorescence, 10 min. Potency, µM, most hits filed as inhibitors; note: potency is the fitted concentration of half-maximal effect
An asterisk follows results filed as active; [ ] = remark or other dose. Compounds with a hit are over-represented: about 2.4% of the library has one in this group of screens. Calls come from the whole dose curve; as a rule, active = well fitted curve in the direction sought with a large enough effect; inconclusive = small, poorly fitted or top-dose-only effect, or another doubt; inactive = no such curve, though single readings can be large; an effect the other way counts as inactive or inconclusive.

Results for Cc1nc(Nc2nc(-c3ccccc3)cc(=O)[nH]2)nc2ccccc12 ?
Pol iota inh: 64%; FEN1 inhibitor: 25µM*; WRN inhibitor: -34%; Pol eta inh-1: inconclusive; Pol kappa inh-1: -15%; Pol eta inh-2: inconclusive

What do the screens show for `C(=C\c1ccnc2ccccc12)/c1ccc(N2CCN(c3ccc(/C=C/c4ccnc5ccccc45)cc3)CC2)cc1`?
Pol iota inh: 10%; FEN1 inhibitor: -12%; Pol kappa inh-1: -5%

How did COC(=O)CN1C(=O)[C@@H]2[C@H](C1=O)[C@@H]1CC(C(=O)OC)=C[C@@H](C(=O)OC)C3C1=C(C(=O)C31CCCCC1)[C@@H]2C (some centres undefined) do in these assays?
Pol iota inh: 12%; FEN1 inhibitor: 5%; Pol kappa inh-1: -7%

How did Cc1nn2c(=O)cc(COC(=O)c3ccc(NC(=O)COc4ccc(Cl)cc4)cc3)nc2s1 do in these assays?
Pol iota inh: inconclusive; FEN1 inhibitor: -1%; Pol eta inh-1: 8%; Pol beta inh: 9%; Pol kappa inh-1: 2%[60.1 µM]

Results for CC(=O)OCC1OC(n2cc(F)c(=O)[nH]c2=O)C(OC(C)=O)C1OC(C)=O (centres undefined) ?
Pol iota inh: 2%; FEN1 inhibitor: -3%; WRN inhibitor: 1%; Pol eta inh-1: -17%; Pol kappa inh-1: -18%

Results for CCNc1nc(NCC)n2c(SCC(=O)Nc3ccc(F)cc3)nnc2n1 ?
Pol iota inh: 20µM*; FEN1 inhibitor: 0%; WRN inhibitor: inconclusive; Pol eta inh-1: 14µM*; Pol kappa inh-1: inconclusive; Pol kappa inh-2: 60*; Pol eta inh-2: 67*

What do the screens show for `COc1ccc(C2=Nn3c(nnc3-c3ccccc3OC)SC2)cc1O[C@H]1CCOC1`?
Pol kappa inh-2: 2.7*

How did O=C1Nc2c(Cl)cc(Cl)cc2C1=O do in these assays?
Pol iota inh: inconclusive; FEN1 inhibitor: -22%; WRN inhibitor: -5%[11.6 µM]; Pol eta inh-1: inconclusive; Pol kappa inh-1: inconclusive; Pol eta inh-2: inconclusive

How did O=C(/C=C/c1ccco1)c1cccc([N+](=O)[O-])c1 do in these assays?
Pol iota inh: 50µM*; FEN1 inhibitor: -8%; WRN inhibitor: inconclusive; Pol eta inh-1: 20µM*; Pol kappa inh-1: inconclusive; Pol eta inh-2: inconclusive

How did Cc1cc(NC(=O)c2ccc([N+](=O)[O-])o2)ccc1NC(=O)c1ccco1 do in these assays?
Pol iota inh: inconclusive; FEN1 inhibitor: -18%; WRN inhibitor: -9%; Pol eta inh-1: inconclusive; Pol beta inh: inconclusive; Pol kappa inh-1: -27%

Results for COc1cc(C(CC(=O)N2CCCC2)c2c(OC)cc(OC)c3ccc(=O)oc23)cc(OC)c1OC (centres undefined) ?
Pol iota inh: inconclusive; FEN1 inhibitor: 1%; WRN inhibitor: 1%[11.6 µM]; Pol eta inh-1: 32µM*; Pol beta inh: inconclusive; Pol kappa inh-1: inconclusive; Pol eta inh-2: 85*

How did O=C(Nc1ccc(C(=O)O)cc1)/C(=C\c1ccc2c(c1)OCO2)NC(=O)c1ccccc1 do in these assays?
Pol iota inh: -14%; FEN1 inhibitor: 4%; WRN inhibitor: -11%; Pol eta inh-1: 7%; Pol beta inh: -1%; Pol kappa inh-1: -11%

What do the screens show for `O=c1c(O)cc(C2Oc3cc(O)cc(O)c3CC2O)cc2c(C3Oc4cc(O)cc(O)c4CC3O)cc(O)c(O)c12` (centres undefined)?
Pol kappa inh-1: 0.71µM*; GALK confirm: 5.3µM*; Redox cycling: 5.3µM*; HEK293 viability: -2%

How did C/C(=N\Nc1ccc(C(=O)c2c(C)cc3ccccn23)cc1[N+](=O)[O-])c1ccc(O)cc1 do in these assays?
Pol iota inh: 3%; FEN1 inhibitor: 5%; WRN inhibitor: 9%; Pol eta inh-1: -1%; Pol beta inh: 2%; Pol kappa inh-1: -11%

How did C=CCOc1ccc(C2OC34CCCCC3C(C#N)(C#N)C2(C#N)C(=N)O4)cc1 (centres undefined) do in these assays?
Pol iota inh: inconclusive; FEN1 inhibitor: -8%; WRN inhibitor: -30%; Pol eta inh-1: 4%; Pol beta inh: 17%; Pol kappa inh-1: -7%

Results for CCOC(=O)C1=C(COC(=O)COc2ccccc2C=O)NC(=O)NC1C (centres undefined) ?
Pol iota inh: inconclusive; FEN1 inhibitor: -9%; WRN inhibitor: -25%; Pol eta inh-1: 13µM*; Pol kappa inh-1: inconclusive; Pol eta inh-2: 76*

Results for COc1cccc(-c2coc3c(C)c4oc(=O)c(CCC(=O)O)c(C)c4cc23)c1 ?
Pol iota inh: inconclusive; FEN1 inhibitor: inconclusive; WRN inhibitor: inconclusive; Pol eta inh-1: 50µM*; Pol beta inh: inconclusive; Pol kappa inh-1: -38%; Pol eta inh-2: 48*

What do the screens show for `CCc1cnc2c(c1SCCC(C)C)c(=O)n(C)c(=O)n2C`?
Pol iota inh: 12%; FEN1 inhibitor: -15%; Pol eta inh-1: -20%; Pol beta inh: 24%; Pol kappa inh-1: -5%[60.1 µM]

How did Cc1ccc2oc(-c3cc(NC(=O)c4oc5ccccc5c4C)ccc3Cl)nc2c1 do in these assays?
Pol iota inh: 18%; FEN1 inhibitor: -2%; Pol eta inh-1: -19%; Pol beta inh: 6%; Pol kappa inh-1: 0%

Screening data (PubChem BioAssay)
